According to PubChem BioAssay (Tox21):
Records with an inconclusive call do not appear. Values without a mark were called inactive. Calls of active or inactive are those of the source. Unless noted, calls follow the shape of the full dose curve.

Tested on: not listed separately
Assay: qHTS assay to identify small molecule antagonists of the sonic hedgehog signaling (Shh) pathway (AID 1259369); also: nearly all actives have a fitted effect of over 45% in size
Details: NIH/3T3 Gli1-Luc reporter, Shh antagonist, luminescence 24 h; series mostly up to 92.4 µM; activity change, negative = inhibition: at the top concentration
Outline: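 Cells are plated and held 4hr at 37 C, compounds (DMSO) are pinned in, conditioned medium is added to stimulate the pathway, and after 24hr luciferase reagent is added for 30min before luminescence is read.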
% is scaled to controls: 0 for no effect and ±100 for the full control effect; potency is read from the fitted curve at half-maximal effect.

Row | SMILES | activity change, negative = inhibition | Potency
1 | OC(c1ccc(Cl)cc1)(c1ccc(Cl)cc1)C(Cl)(Cl)Cl | -27.3% | –
2 | Clc1ccc(C(Cl)(Cl)Cl)c(Cl)c1 | 0% | –
3 | CCCOCC(=Nc1ccc(Cl)cc1C(F)(F)F)n1ccnc1 | – | 9.68 µM (active)
4 | O=C(Nc1ccc2[nH]ccc2c1)c1cc2cc(F)ccc2n1Cc1cccc(F)c1 | – | 24.3 µM (active)
5 | Clc1ccc(-c2ccccc2)cc1 | 13.3% | –
6 | C[As+](C)(C)CC(=O)[O-] | -28.8% | –
7 | O=C(CCCN1CCC2(CC1)C(=O)NCN2c1ccccc1)c1ccc(F)cc1 | – | 2.11 µM (active)
8 | CCSC(C)CC1CC(=O)C(/C(CC)=N/OC/C=C/Cl)=C(O)C1 (configuration not stated) | 2.57% [at 42.5 µM] | –
9 | CCc1cc(C)cc(CC)c1-c1c(OC(=O)C(C)(C)C)n2n(c1=O)CCOCC2 | 10.3% | –
10 | CCCCCCCCCCCCCN1CC(C)OC(C)C1 (configuration not stated) | 7.28% | –
11 | CCc1nn(C)c(C(=O)NCc2ccc(C(C)(C)C)cc2)c1Cl | – | 0.0386 µM (active)
12 | CN(C)CCc1c[nH]c2ccc(O)cc12 | – | 8.43 µM (active)
13 | ClC(Cl)=C(Cl)Cl | 22.5% | –
14 | c1ccc(Nc2ccc3ccccc3c2)cc1 | -45.7% | –
15 | O=C(CBr)c1ccc(O)cc1 | – | 54.5 µM (active)
16 | c1ccc2c(c1)OCC(C1=NCCN1)O2 (configuration not stated) | – | 0.376 µM (active)
17 | CCCCCCCCCCCCCCC(Br)C(=O)O (configuration not stated) | 0% | –
18 | CCC(C)c1cc(C(C)(C)C)cc(-n2nc3ccccc3n2)c1O (configuration not stated) | 40.8% [at 42.5 µM] | –
19 | CC(C)[C@H](C(=O)OC(C#N)c1cccc(Oc2ccccc2)c1)c1ccc(OC(F)F)cc1 (some centres not stated) | 10.3% | –

Molecular target: Estrogen receptor beta (Homo sapiens) (UniProt Q92731)
Sequence (Q92731 whole entry, looked up): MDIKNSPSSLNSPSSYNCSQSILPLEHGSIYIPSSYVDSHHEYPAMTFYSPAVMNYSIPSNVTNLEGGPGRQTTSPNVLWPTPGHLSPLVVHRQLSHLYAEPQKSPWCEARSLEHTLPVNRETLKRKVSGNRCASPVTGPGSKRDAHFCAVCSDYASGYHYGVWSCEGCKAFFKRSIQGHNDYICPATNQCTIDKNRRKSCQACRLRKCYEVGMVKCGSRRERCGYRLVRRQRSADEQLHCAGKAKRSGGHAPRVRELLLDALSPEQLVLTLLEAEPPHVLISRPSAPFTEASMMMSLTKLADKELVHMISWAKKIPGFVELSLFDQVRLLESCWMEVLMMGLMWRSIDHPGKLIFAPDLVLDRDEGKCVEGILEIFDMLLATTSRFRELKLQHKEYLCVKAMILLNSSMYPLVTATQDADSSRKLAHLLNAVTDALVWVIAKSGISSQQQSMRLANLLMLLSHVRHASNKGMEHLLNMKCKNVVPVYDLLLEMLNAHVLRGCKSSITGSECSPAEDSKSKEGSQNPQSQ
Assay: qHTS assay to identify small molecule agonists of the estrogen receptor beta (ER-beta) signaling pathway (AID 1259377; active = well fitted activation curve with a large enough effect in the signal ratio in the repeat runs, not every such curve was filed as active; the % refers to the signal ratio)
Details: ER-beta-UAS-bla HEK293T, beta-lactamase FRET ratio, 16 h; series mostly up to 92.4 µM; activation: at the top concentration
Outline: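 Ratiometric beta-lactamase FRET read-out came after 2 h substrate loading at room temperature. It followed 16 h compound treatment at 37C of GripTite HEK293T cells carrying a UAS-bla reporter, plated in 2% charcoal-stripped FBS medium.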

Row | SMILES | activation | Potency
20 | Oc1cc(Cl)c(Cl)c(Cl)c1 | -3.61% | –
21 | NNC(=O)c1ccccc1 | -1.75% | –
22 | ClCCN1CCOCC1 | -0.116% | –
23 | Cc1cc(C)cc(OP(=O)(Oc2cc(C)cc(C)c2)Oc2cc(C)cc(C)c2)c1 | -1.52% | –
24 | CC1(c2ccc(Oc3ccccc3)cc2)OC(=O)N(Nc2ccccc2)C1=O (configuration not stated) | 3.74% | –
25 | O=C1NCN(c2ccccc2)C12CCN(CC1COc3ccccc3O1)CC2 (configuration not stated) | -4.32% [at 42.5 µM] | –
26 | COc1ccc(OC)c(C=O)c1 | -2.71% | –
27 | CCCN(CC)CC1COC2(CCC(C(C)(C)C)CC2)O1 (configuration not stated) | -1.21% | –
28 | C[C@]12CC[C@@H]3c4ccc(OC(=O)N(CCCl)CCCl)cc4CC[C@H]3[C@@H]1CC[C@@H]2O | – | 266 nM (active)
29 | C=CC(=O)N(C)C | -1.14% | –
30 | O=C(CCl)Nc1ccccc1 | -11.9% | –
31 | COc1cccc(C(=O)CCN[C@@H](C)[C@H](O)c2ccccc2)c1 | -2.89% [at 42.5 µM] | –
32 | CC1(C)[C@H](C(=O)O[C@H](C#N)c2cccc(Oc3ccccc3)c2)[C@@H]1/C=C(\Cl)C(F)(F)F | – | inactive
33 | Clc1ccc(C(c2ccccc2Cl)C(Cl)(Cl)Cl)cc1 (configuration not stated) | 3.38% [at 42.5 µM] | –
34 | CCC(C)c1cc([N+](=O)[O-])cc([N+](=O)[O-])c1OC(=O)C=C(C)C (configuration not stated) | -0.855% | –
35 | CC(C)CCCCCOC(=O)c1ccccc1C(=O)OCCCCCC(C)C | 1.33% | –
36 | CCc1ccccc1C | -1.73% | –
37 | Oc1ccc(C(c2ccc(O)cc2)(C(F)(F)F)C(F)(F)F)cc1 | -0.913% | –
38 | Brc1c(Br)c(Br)c(Oc2c(Br)c(Br)c(Br)c(Br)c2Br)c(Br)c1Br | 9.23% [at 19 µM] | –

Row | SMILES | activation | Potency
39 | OC(c1ccc(Cl)cc1)(c1ccc(Cl)cc1)C(Cl)(Cl)Cl | -1.98% | –
40 | Clc1ccc(C(Cl)(Cl)Cl)c(Cl)c1 | -0.485% | –
41 | CCCOCC(=Nc1ccc(Cl)cc1C(F)(F)F)n1ccnc1 | -3.21% | –
42 | O=C(Nc1ccc2[nH]ccc2c1)c1cc2cc(F)ccc2n1Cc1cccc(F)c1 | -2.73% | –
43 | Clc1ccc(-c2ccccc2)cc1 | 0.185% | –
44 | C[As+](C)(C)CC(=O)[O-] | -0.155% | –
45 | O=C(CCCN1CCC2(CC1)C(=O)NCN2c1ccccc1)c1ccc(F)cc1 | 0.136% [at 42.5 µM] | –
46 | CCSC(C)CC1CC(=O)C(/C(CC)=N/OC/C=C/Cl)=C(O)C1 (configuration not stated) | -0.426% [at 42.5 µM] | –
47 | CCc1cc(C)cc(CC)c1-c1c(OC(=O)C(C)(C)C)n2n(c1=O)CCOCC2 | -0.912% | –
48 | CCCCCCCCCCCCCN1CC(C)OC(C)C1 (configuration not stated) | -0.957% | –
49 | CCc1nn(C)c(C(=O)NCc2ccc(C(C)(C)C)cc2)c1Cl | -7.68% | –
50 | CN(C)CCc1c[nH]c2ccc(O)cc12 | 0.919% | –
51 | ClC(Cl)=C(Cl)Cl | 14.2% | –
52 | c1ccc(Nc2ccc3ccccc3c2)cc1 | – | inactive
53 | O=C(CBr)c1ccc(O)cc1 | 3.68% | –
54 | c1ccc2c(c1)OCC(C1=NCCN1)O2 (configuration not stated) | -3.84% [at 42.5 µM] | –
55 | CCCCCCCCCCCCCCC(Br)C(=O)O (configuration not stated) | -3.88% | –
56 | CCC(C)c1cc(C(C)(C)C)cc(-n2nc3ccccc3n2)c1O (configuration not stated) | -2.61% [at 42.5 µM] | –
57 | CC(C)[C@H](C(=O)OC(C#N)c1cccc(Oc2ccccc2)c1)c1ccc(OC(F)F)cc1 (some centres not stated) | 1.8% | –
